# C diff growth = C. difficile growth inhibitors, primary screen, HTS; growth activity, negative = inhibition, % at 16 µg/mL (by protocol); hit rate 0.25% among 86,000; Clostridium difficile clinical isolate growth, OD600, 24 h; stronger effect = lower value; AID 1259249, 2017;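 active = mean growth activity at or below -80% and every replicate also at or below -80%; inconclusive = mean at or below -80% but some replicate above -80%; inactive = mean growth activity above -80%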;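 also: 0% = DMSO wells and -100% = levofloxacin 16 µg/mL wells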
# T cruzi growth-1 = T. cruzi intracellular proliferation inhibitors, primary screen, cell-based, beta-gal Tulahuen parasites, NIH3T3 host, luminescence; hit rate 5.9% among 77,000; inhibition, % at 8.34 µM; T. cruzi beta-gal in NIH3T3, GalScreen luminescence, 90 h;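 active = mean inhibition above about 93%, with at least 55% of replicates each passing it, limit read from the data, passing the limit was not always enough; inconclusive = only one of those two conditions holds; inactive = neither condition holds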
# Pf Dd2 inh = P. falciparum Dd2 growth inhibitors, primary screen, SYBR Green fluorescence, single dose replicates. activity change, % at 10 µM. hit rate 2.3% among 94,000. 72 h; stronger effect = lower value; in the data active = activity change below about -80%; inconclusive = no clear call, values can overlap the other calls
# T cruzi growth-2 = T. cruzi intracellular proliferation inhibitors, confirmation, cell-based, NIH3T3 host, beta-gal parasite, luminescence, cherry-pick; shares compounds with T cruzi growth-1; T. cruzi beta-gal in NIH3T3, GalScreen luminescence, 90 h; inhibition, % at 8.35 µM; hit rate 72% among 5,600; AID 651739, 2012;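 active = mean replicate inhibition above about 95% and at least 55% of replicates individually reaching it, limit read from the data; inconclusive = only one of the two criteria is met; inactive = neither criterion is met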
# T cruzi growth-3 = inhibitors of intracellular T. cruzi replication, confirmation, NIH3T3 host cells, beta-gal parasites, cherry-pick, set 2 | shares compounds with T cruzi growth-1 | T. cruzi beta-gal in NIH3T3, GalScreen luminescence, 90 h | inhibition, % at 2.09 µM | hit rate 21% among 5,600 | AID 651740, 2012;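 active = mean inhibition above about 95%, with at least 55% of replicates also reaching it, limit read from the data; inconclusive = meets just one of the two conditions; inactive = meets neither condition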;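 also: plate controls were neutral control median for no effect and positive control median for full effect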
# 3T3 cytotox = cytotoxicity in mouse NIH/3T3 fibroblasts, confirmation, cytotoxicity control for T. cruzi proliferation inhibitor project, cell-based, cherry-pick, single point. NIH/3T3 viability, CellTiter-Glo ATP luminescence, 90 h. hit rate 14% among 5,600. shares compounds with T cruzi growth-1. cytotoxicity (signal decrease), % at 8.35 µM. AID 651742, 2012;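 active = mean signal decrease across replicates above about 35% based on untreated-well scatter, with enough replicates individually passing, limit read from the data; inconclusive = no rule stated though some were filed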;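 also: 0% = median of neutral control wells and 100% = median of positive control wells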
# 3T3 cytotox 2 = NIH/3T3 fibroblast cytotoxicity, confirmation, cytotoxicity control, cell-based, cherry-pick, single point, set 2; inhibition, % at 24.9 µM; hit rate 56% among 5,600; AID 651744, 2012; shares compounds with T cruzi growth-1; NIH/3T3 viability, CellTiter-Glo ATP luminescence, 90 h;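 active = mean loss of cell viability signal at or above a set limit, and enough replicates individually reaching it; inconclusive = meets only the mean limit or only the replicate share; inactive = meets neither condition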;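 also: 0% = median of neutral control wells and 100% = median of positive control wells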
# An asterisk follows results filed as active; ? = inconclusive; · = not tested or not shown. Compounds with a hit are over-represented: about 6.8% of the library has one in this group of screens.
SMILES,C diff growth,T cruzi growth-1,Pf Dd2 inh,T cruzi growth-2,T cruzi growth-3,3T3 cytotox,3T3 cytotox 2
CN(C)C(=O)C[C@H]1CC[C@H]2[C@@H](COc3ccc(NC(=O)NCc4ccccc4)cc3C(=O)N2C)O1,-2,-45,-72,·,·,·,·
COCC(=O)Nc1ccc2c(c1)OC[C@H](C)N(Cc1ccccc1OC)C[C@H](C)[C@H](OC)CN(C)C2=O,·,82,-37,·,·,·,·
CN1c2ccc(-c3ccccc3)cc2[C@H]2[C@H](CCN2C(=O)c2ccccc2)[C@H]1CO,6,48,-23,·,·,·,·
C[C@H](CO)N1C[C@H](C)[C@H](CN(C)CC2CC2)Oc2cc(-c3ccccc3)ccc2S1(=O)=O,·,37,-40,·,·,·,·
O=S(=O)(c1ccccc1F)N1CC[C@@H]2[C@H]1c1cc(-c3ccccc3)ccc1N[C@@H]2CO,32,87,-51,·,·,·,·
C[C@@H]1CN([C@H](C)CO)S(=O)(=O)c2ccc(C#Cc3ccccc3)cc2O[C@H]1CN(C)C(=O)Nc1ccccc1,-48,122*,-70,109*,85,37*,50*
C[C@H]1CN([C@@H](C)CO)S(=O)(=O)c2ccc(C3=CCCC3)cc2O[C@H]1CN(C)Cc1ccccc1F,-1,94,-44,·,·,·,·
COc1ccc(S(=O)(=O)N(C)C[C@H]2OCCCC[C@@H](C)Oc3ccc(NS(=O)(=O)c4cn(C)cn4)cc3C(=O)N([C@@H](C)CO)C[C@H]2C)cc1,-20,103*,-48,107*,33,-27,-14
C[C@H](CO)N1C[C@H](C)[C@@H](CN(C)Cc2ccccc2)OCCCC[C@H](C)Oc2ccc(NC(=O)NC3CCCCC3)cc2C1=O,5,?,-14,?,54,15,48*
C/C=C/c1ccc([C@H]2[C@@H](CO)N3CCCCN(C(=O)Nc4ccc(OC)cc4)C[C@H]23)cc1,3,?,-17,85,10,-1,90*
C[C@H]1CCCCO[C@@H](CN(C)C(=O)Nc2ccc(F)cc2)[C@@H](C)CN([C@@H](C)CO)C(=O)c2cc(NC(=O)C3CCCCC3)ccc2O1,-2,72,-63,·,·,·,·
COCC#Cc1cnc2c(c1)C(=O)N([C@H](C)CO)C[C@H](C)[C@H](CN(C)C(=O)C1CC1)O2,·,3,22,·,·,·,·
COCC(=O)Nc1ccc2c(c1)C(=O)N(C)C[C@@H](OC)[C@@H](C)CN(C(=O)Cc1cccnc1)[C@H](C)CO2,·,59,27,·,·,·,·
COc1ccc(NC(=O)N(C)C[C@H]2OCCCC[C@@H](C)Oc3ccc(NC(=O)Nc4ccc(C(F)(F)F)cc4)cc3C(=O)N([C@@H](C)CO)C[C@H]2C)cc1,4,109*,-62,105*,113*,10,6
C[C@@H]1CN([C@H](C)CO)C(=O)Cc2cc(NC(=O)C3CCCCC3)ccc2O[C@@H]1CN(C)Cc1ccc(Cl)c(Cl)c1,3,74,-14,·,·,·,·
CN(C)C(=O)c1ccc(-c2ccc([C@H]3[C@H](CO)N4CCCCN(C(=O)C5CC5)C[C@@H]34)cc2)cc1,0,?,-77,100*,80,-26,10
O=C(C[C@@H]1C[C@H]2c3cc(NC(=O)c4cccnc4)ccc3O[C@H]2[C@H](CO)O1)NCc1ccccc1F,-2,-7,6,·,·,·,·
Cc1cccc(S(=O)(=O)N2C[C@H]3[C@@H](c4ccccc42)[C@H](CO)N3Cc2cccnc2)c1,-18,85,-26,·,·,·,·
CO[C@H](CN(C)C(=O)Nc1ccc(F)cc1)[C@H](C)CN(Cc1ccccc1Cl)[C@H](C)CO,·,-34,-23,·,·,·,·
CN1[C@@H]2c3ccc(-c4ccc(F)cc4)c(=O)n3C[C@@H]2[C@@H](CO)[C@@H]1C(=O)NCc1ccccn1,-4,2,7,·,·,·,·
CO[C@H]1CN(C)C(=O)c2cc(NC(=O)C3CCC3)ccc2OC[C@@H](C)N(Cc2cccnc2)C[C@H]1C,·,91,-19,·,·,·,·
Cc1noc(C)c1S(=O)(=O)Nc1ccc2c(c1)C(=O)N([C@@H](C)CO)C[C@H](C)[C@H](CN(C)Cc1ccccc1)O2,0,10,-3,·,·,·,·
O=C(C[C@H]1CC[C@H]2[C@@H](COC[C@H](O)CN2C(=O)Nc2ccc(Cl)c(Cl)c2)O1)NCc1ccc(Cl)c(Cl)c1,·,97*,-12,85,64,41*,105*
CCNC(=O)C[C@@H]1CC[C@H]2[C@@H](COc3ccc(NC(=O)c4cccc(OC)c4)cc3C(=O)N2C)O1,1,-5,-12,·,·,·,·
O=C(NC[C@@H]1CC[C@@H]2[C@@H](CN2C(=O)NC2CCCC2)O1)c1ccc2c(c1)OCO2,-1,·,19,·,·,·,·
SMILES,C diff growth,T cruzi growth-1,Pf Dd2 inh,T cruzi growth-2,T cruzi growth-3,3T3 cytotox,3T3 cytotox 2
C[C@H](CO)N1C[C@H](C)[C@@H](CN(C)C(=O)C2CCCCC2)Oc2cc(-c3cncnc3)ccc2S1(=O)=O,1,·,9,·,·,·,·
O=S(=O)(c1ccccc1)N1CCCCN2[C@H](CO)[C@H](c3ccc(C#Cc4ccccn4)cc3)[C@H]2C1,-3,72,-38,·,·,·,·
COc1ccc(NC(=O)N(C)C[C@H]2Oc3ccc(NS(=O)(=O)c4ccc(OC)cc4)cc3C(=O)N([C@@H](C)CO)C[C@@H]2C)cc1,0,7,38,·,·,·,·
C[C@H](CO)N1C[C@H](C)[C@H](CN(C)Cc2ccccc2)OCCCC[C@H](C)Oc2ccc(NC(=O)Nc3ccc4c(c3)OCO4)cc2C1=O,-3,89,35,·,·,·,·
O=C(N[C@@H]1CC[C@@H](CCn2cc(Cc3ccccc3)nn2)O[C@H]1CO)c1cnccn1,2,12,2,·,·,·,·
C[C@@H]1CN([C@@H](C)CO)C(=O)c2cc(NC(=O)CCCN(C)C)ccc2O[C@@H]1CN(C)Cc1ccc(C(=O)O)cc1,0,24,-7,·,·,·,·
COc1ccc2c3c([nH]c2c1)[C@H](CO)N(C(=O)c1ccccn1)CC31CN(S(C)(=O)=O)C1,-6,·,19,·,·,·,·
O=C(Cc1ccncc1)N1C[C@@H]2N[C@H](C1)C2c1ccc(-c2cccc(F)c2)cc1 (stereo partly drawn),10,·,-57,·,·,·,·
C[C@H](CO)N1C[C@H](C)[C@@H](CN(C)C)Oc2ccc(NC(=O)Nc3ccc(F)cc3)cc2C1=O,4,·,5,·,·,·,·
C[C@@H]1CN([C@H](C)CO)S(=O)(=O)c2ccc(C#CC(C)(C)O)cc2O[C@@H]1CN(C)Cc1ccc(-c2ccccc2)cc1,-4,125*,-63,83,110*,45*,107*
N#C[C@H]1[C@@H](c2ccc(C#CCC3CCCC3)cc2)[C@@H](CO)N1C(=O)c1ccccn1,-4,97*,?,102*,112*,-25,93*

# Screening results (PubChem)
